These results are taken from PubChem BioAssay (NCI).

The panel holds about 83,000 compounds, 20% with a hit somewhere; the sample as a whole holds those more often.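 Interpretation: 100, growth as untreated; towards 0, rising growth inhibition; 0, no net growth; 0 to -100, cell death. Compounds scoring below 10 were considered active.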 The source made the active and inactive calls.

One assay concerns SK-OV-3 ovarian. Put plainly: NCI-60 one-dose screen, 48 h (100 = growth as untreated, 0 = no growth, -100 = all killed). The following applies: 10 µM unless noted.
`COc1ccc(-c2cc(-c3cc(OC)ccc3OC)nc(SCC(=O)c3ccccc3)c2C#N)cc1`: the growth is 86.7% (inactive).

Turning to `Cc1ccc(Cl)c(NS(=O)(=O)c2ccc(-c3cnc(C4CC4)o3)cc2)c1`, the growth is 44.5% (inactive).

In the case of `COc1cccc(-c2nn(-c3ccccc3)cc2-c2ccnc(NCCNC(=O)c3ccccc3)c2)c1`, the growth was 65.3% (inactive). The same measure, in the same setting: for `Cc1cc(N2CCCC2)nc(NCc2cc(Nc3ccnc4cc(Cl)ccc34)ccc2F)n1` the value was 26.8% (inactive); for `COc1cccc(-c2nn(-c3ccccc3)cc2-c2ccnc(NCCNC(=O)Nc3ccccc3)c2)c1`, 58% (inactive). For `CC(C)CCC[C@@H](C)[C@H]1CC[C@H]2[C@@H](Nc3ccc(O)cc3)CCC[C@]12C`, the growth is 75.3% (inactive).

Take `COc1cc(-c2nn(-c3ccccc3)cc2-c2ccnc(NCCNS(=O)(=O)c3ccc(Cl)cc3)n2)ccc1Cl`: the growth was 22.7% (inactive). The same measure, in the same setting: for `CCCCn1c(=O)c2c(nc3n2CCCN3CCc2ccc(OCC(=O)NCCN(CC)CC)cc2)n(CCCC)c1=O` the value was 51.8% (inactive); for `COC(=O)CCC1=C(C)C2=NC1=CC1=NC(=CC3=NC(=Cc4[nH]c(/c(=C(/C)O)c4C)=C2)C(C(C)=O)=C3C)C(C)=C1CCC(=O)OC`, 95.1% (inactive); for `N[C@@H](CCCCNCC(=O)O)C(=O)O`, 103% (inactive).

With `O=C(c1ccc(Nc2nccc(NCCCCNc3ccnc4cc(Cl)ccc34)n2)cc1)N1CCCCC1`, the growth is 97.7% (inactive).

In the case of `Cc1cc(NCCCCNc2ccnc3cc(Cl)ccc23)nc(Nc2ccc(C(=O)N3CCCC3)cc2)n1`, the growth was 106% (inactive). Still for that read-out and setting: for `CC(C)(C)n1cc(-c2ccnc(NCCCNS(=O)(=O)c3ccccc3)c2)c(-c2ccccc2)n1` the value was 85.1% (inactive).

`Fc1ccc(CNc2c3ccccc3nc3ccccc23)cc1F`: the growth was 55.7% (inactive). The same measure, in the same setting: for `c1c[nH]c(CNC2CCCCC2)c1` the value was 102% (inactive).

As to `COc1cccc(-c2nn(-c3ccccc3)cc2-c2ccnc(NCCNC(=O)Nc3cccc(C(F)(F)F)c3)c2)c1`, the growth is 44.9% (inactive). Same read-out and setting: for `O=C(NCCCNc1cc(-c2cn(-c3ccccc3)nc2-c2cccc(O)c2)ccn1)c1ccc(F)cc1` the value was 30.1% (inactive).

With `Cc1cc(NCc2cc(Nc3ccnc4cc(Cl)ccc34)ccc2F)nc(Cl)n1`, the growth is 70.2% (inactive). Same read-out and setting: for `NC(=O)c1ccc[n+](Cc2ccc(Cl)cc2Cl)c1` the value was 97.2% (inactive); for `Cc1cc(Cl)nc(NCc2cc(Nc3ccnc4cc(Cl)ccc34)ccc2F)n1`, 85.1% (inactive); for `COc1ccc(-c2ccc3c(c2)sc2nc(-c4ccc(F)cc4)cn23)cc1`, 84.2% (inactive). With `O=C(NCCCNc1cc(-c2cn(-c3ccccc3)nc2-c2cccc(O)c2)ccn1)c1ccccc1`, the growth is 37.7% (inactive). Same read-out and setting: then `FC(F)(F)c1cc(Nc2ccc3cc(OCCCN4CCOCC4)ccc3n2)ccc1Cl`, with 58.3% (inactive); and `COC(=O)[C@]12CC[C@@H](C)[C@H](C)[C@@H]1C1=CC[C@@H]3[C@@]4(C)C(C=O)=C[C@@](C)(COC(C)=O)C4=CC[C@@]3(C)[C@]1(C)CC2`, with 6.81% (active).

Another assay relates to IGROV1 ovarian. The description is as above. The following applies: 10 µM unless noted.
For `COC(=O)[C@]12CC[C@@H](C)[C@H](C)[C@@H]1C1=CC[C@@H]3[C@@]4(C)C(C=O)=C[C@@](C)(COC(=O)c5ccco5)[C@@H]4C(=O)C[C@@]3(C)[C@]1(C)CC2`, the growth was 51.8% (inactive).

On to `COc1cccc(C(=O)NCCNc2cc(-c3cn(-c4ccccc4)nc3-c3cccc(OC)c3)ccn2)c1`, for which the growth was 74.1% (inactive). The same measure, in the same setting: for `O=C(O)C1CCC(=O)N1C(=O)OCc1ccccc1` (stereo unspecified) the value was 110% (inactive). The same measure, in the same setting: for `Cc1cc(NCc2cc(Nc3ccnc4cc(Cl)ccc34)ccc2F)nc(N2CCCC2)n1` the value was -2.2% (active). `COC(=O)[C@]12CC[C@@H](C)[C@H](C)[C@@H]1C1=CC[C@@H]3[C@@]4(C)C(C=O)=C[C@@](C)(COC(=O)c5ccco5)C4=CC[C@@]3(C)[C@]1(C)CC2`: the growth is 26.5% (inactive). On the same count and under the same terms, for `CC(CCc1ccc(Cl)c(Cl)c1)NCc1ccc(C(C)(C)C)cc1` (stereo unspecified) the value was 90.3% (inactive); for `Cc1ccc2nc3ccccc3c(NCc3ccccc3)c2c1`, 15.8% (inactive); for `COc1cc(-c2nc(N3CCN(C)CC3)c3ccccc3n2)cc(OC)c1OC`, 62.5% (inactive).

For `CCn1c(C)nc2cc(C(N)=O)ccc21`, the growth is 109% (inactive). Same read-out and setting: for `CN(C)CC1C(=O)O[C@H]2[C@H]1CC/C(COC(=O)c1cc3ccccc3[nH]1)=C\CC[C@@]1(C)O[C@@H]21` (stereo partly specified) the value was -41.2% (active).

For the molecule `CN1CCN(CCCOc2ccc3nc(Nc4ccc(F)c(F)c4)ccc3c2)CC1`, the growth was 58.9% (inactive). On the same count and under the same terms, then `COc1cccc(-c2nn(-c3ccccc3)cc2-c2ccnc(NCCCNC(=O)c3cccc(C(F)(F)F)c3)c2)c1`, with 58.8% (inactive); and `COc1ccc(-c2cc(-c3cc(OC)ccc3OC)nc(SCC(=O)c3ccccc3)c2C#N)cc1`, with 97.3% (inactive). Turning to `Cc1ccc(Cl)c(NS(=O)(=O)c2ccc(-c3cnc(C4CC4)o3)cc2)c1`, the growth is 27% (inactive).

With `COc1cccc(-c2nn(-c3ccccc3)cc2-c2ccnc(NCCNC(=O)c3ccccc3)c2)c1`, the growth was 79.6% (inactive). The same measure, in the same setting: then `Cc1cc(N2CCCC2)nc(NCc2cc(Nc3ccnc4cc(Cl)ccc34)ccc2F)n1`, with -18.4% (active); and `COc1cccc(-c2nn(-c3ccccc3)cc2-c2ccnc(NCCNC(=O)Nc3ccccc3)c2)c1`, with 65.4% (inactive).

For `CC(C)CCC[C@@H](C)[C@H]1CC[C@H]2[C@@H](Nc3ccc(O)cc3)CCC[C@]12C`, the growth is 38.8% (inactive).

Take `COc1cc(-c2nn(-c3ccccc3)cc2-c2ccnc(NCCNS(=O)(=O)c3ccc(Cl)cc3)n2)ccc1Cl`: the growth was 38.2% (inactive). Same read-out and setting: for `CCCCn1c(=O)c2c(nc3n2CCCN3CCc2ccc(OCC(=O)NCCN(CC)CC)cc2)n(CCCC)c1=O` the value was 59.3% (inactive).

As to `COC(=O)CCC1=C(C)C2=NC1=CC1=NC(=CC3=NC(=Cc4[nH]c(/c(=C(/C)O)c4C)=C2)C(C(C)=O)=C3C)C(C)=C1CCC(=O)OC`, the growth is 108% (inactive). Same read-out and setting: for `N[C@@H](CCCCNCC(=O)O)C(=O)O` the value was 108% (inactive); for `O=C(c1ccc(Nc2nccc(NCCCCNc3ccnc4cc(Cl)ccc34)n2)cc1)N1CCCCC1`, 46.5% (inactive); for `Cc1ccc(NCCN(C)C)c2c(=O)c3ccccc3sc12`, -30.9% (active). As for `Cc1cc(NCCCCNc2ccnc3cc(Cl)ccc23)nc(Nc2ccc(C(=O)N3CCCC3)cc2)n1`, the growth is 81.9% (inactive). On the same count and under the same terms, for `CC(C)(C)n1cc(-c2ccnc(NCCCNS(=O)(=O)c3ccccc3)c2)c(-c2ccccc2)n1` the value was 78.3% (inactive); for `Fc1ccc(CNc2c3ccccc3nc3ccccc23)cc1F`, 22.8% (inactive). `c1c[nH]c(CNC2CCCCC2)c1`: the growth is 107% (inactive). Still for that read-out and setting: for `COc1cccc(-c2nn(-c3ccccc3)cc2-c2ccnc(NCCNC(=O)Nc3cccc(C(F)(F)F)c3)c2)c1` the value was 55.4% (inactive); for `O=C(NCCCNc1cc(-c2cn(-c3ccccc3)nc2-c2cccc(O)c2)ccn1)c1ccc(F)cc1`, 45.8% (inactive); for `Cc1cc(NCc2cc(Nc3ccnc4cc(Cl)ccc34)ccc2F)nc(Cl)n1`, 57% (inactive). Regarding `NC(=O)c1ccc[n+](Cc2ccc(Cl)cc2Cl)c1`, the growth is 105% (inactive). Still for that read-out and setting: then `Cc1cc(Cl)nc(NCc2cc(Nc3ccnc4cc(Cl)ccc34)ccc2F)n1`, with 64.7% (inactive); and `COc1ccc(-c2ccc3c(c2)sc2nc(-c4ccc(F)cc4)cn23)cc1`, with 100% (inactive). As for `O=C(NCCCNc1cc(-c2cn(-c3ccccc3)nc2-c2cccc(O)c2)ccn1)c1ccccc1`, the growth was 50.8% (inactive). Same read-out and setting: for `FC(F)(F)c1cc(Nc2ccc3cc(OCCCN4CCOCC4)ccc3n2)ccc1Cl` the value was 54.3% (inactive).

With `COC(=O)[C@]12CC[C@@H](C)[C@H](C)[C@@H]1C1=CC[C@@H]3[C@@]4(C)C(C=O)=C[C@@](C)(COC(C)=O)C4=CC[C@@]3(C)[C@]1(C)CC2`, the growth was 12.9% (inactive).
